# PubChem BioAssay (Tox21)
# Unmarked numbers belong to inactive results. Records with an inconclusive call do not appear. A call without a number means that no potency is given here. Activity calls are given as the source filed them. Unless noted, calls follow the shape of the full dose curve.
# Tests used:
# [1] = Nuclear factor erythroid 2-related factor 2/antioxidant responsive element (Nrf2/ARE) small molecule agonists: qHTS cell viability counter screen in human keratinocytes (AID 1919968; active = well fitted curve in the direction sought with a large enough effect in the repeat runs; an effect the other way counts as inactive or inconclusive; also: nearly all actives have a fitted effect of over 55% in size; also: potency is read from the fitted curve at half-maximal effect)
# Procedure, shortened: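 KeratinoSens HaCaT cells, 1,500/well, preincubated 5 h, then exposed to compounds in DMSO for 23 h at 37 C/5% CO2. Viability read as CellTiter-Fluor fluorescence after 1 h, in the same wells as the ARE-luciferase read.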
# [2] = Nuclear factor erythroid 2-related factor 2/antioxidant responsive element (Nrf2/ARE) small molecule agonists: luciferase reporter gene qHTS assay in human keratinocytes (AID 1919969); also: nearly all actives have a fitted effect of over 35% in size
# [3] = target: Gonadotropin-releasing hormone receptor (Homo sapiens) (UniProt P30968); assay: Human gonadotropin-releasing hormone receptor (GnRHR) small molecule agonists, calcium flux assay in GnRHR-HEK293 cells (AID 1920063); also: nearly all actives have a fitted effect of over 35% in size
# Procedure, shortened: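 HEK293 cells stably expressing human GnRHR were dye-loaded for 1 h at 37 C. Compound was added in agonist mode and fluorescence (Ex/Em 480/540) recorded kinetically for 3 min. Fifteen concentrations, triplicates.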
# [4] = target: KiSS-1 receptor (Homo sapiens) (UniProt Q969F8); assay: Human kisspeptin (KISS1R) small molecule agonists, calcium flux assay in KISS1R-HEK293 cells (AID 1920064; active = well fitted curve in the direction sought with a large enough effect in the repeat runs; an effect the other way counts as inactive or inconclusive)
# Procedure, shortened: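 HEK293 cells stably expressing human KISS1R were loaded with calcium dye for 1 h at 37 C, then given compound; fluorescence (Ex/Em 480/540) was read kinetically for 3 min. Fifteen concentrations, triplicate.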
# [5] = G protein-coupled receptor (GPCR) small molecule agonists, calcium flux assay: HEK293 wild type cell line counter screen (AID 1920065)
# Procedure, shortened: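 Wild-type HEK293 cells plated 18 h, loaded with calcium dye 1 h at 37 C, then compounds added in agonist mode (ATP as positive control). Kinetic fluorescence Ex/Em 480/540 recorded 3 min at 1 sec intervals; 15 concentrations, triplicate.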
# [6] = p53 small molecule agonists, cell-based qHTS assay with rat liver microsomes (AID 1963578)
# Procedure, shortened: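 Agonist mode in p53RE-bla reporter cells, with compounds co-incubated 16 h at 37 C alongside 0.5 mg/mL rat liver microsomes and 0.5 mg/mL NADPH (final), followed by a 2 h LiveBLAzer detection step.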
# [7] = p53 small molecule agonists, cell-based qHTS assay with human liver microsomes: qHTS cell viability counter screen (AID 1963579); also: nearly all actives have a fitted effect of over 45% in size; also: potency is read from the fitted curve at half-maximal effect
# Procedure, shortened: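 Metabolically activated exposure: compounds, human liver microsomes and NADPH (0.5 mg/mL final apiece) were added to p53RE-bla cells seeded 5 h earlier, left 16 h at 37 C, and then assessed for viability by CellTiter-Glo luminescence.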
# [8] = p53 small molecule agonists, cell-based qHTS assay with rat liver microsomes: qHTS cell viability counter screen (AID 1963580); also: nearly all actives have a fitted effect of over 45% in size; also: potency is read from the fitted curve at half-maximal effect
# Procedure, shortened: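 p53RE-bla HCT-116 cells were exposed 16 h at 37 C to compounds with rat liver microsomes (0.5 mg/mL) and NADPH (0.5 mg/mL). Viability was measured in the same wells as ATP content by CellTiter-Glo luminescence.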
# [9] = p53 small molecule agonists, cell-based qHTS assay: qHTS cell viability counter screen (AID 1963581); also: nearly all actives have a fitted effect of over 45% in size; also: potency is read from the fitted curve at half-maximal effect
# Procedure, shortened: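 p53RE-bla HCT-116 cells, compounds added 5 h after plating and incubated 16 h at 37 C. Cytotoxicity measured in the same wells as intracellular ATP by CellTiter-Glo luminescence after 30 min at room temperature.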
# [10] = p53 small molecule agonists, cell-based qHTS assay (AID 1963582; active = well fitted activation curve with a large enough effect in the signal ratio in the repeat runs, not every such curve was filed as active; the % refers to the signal ratio)
# Procedure, shortened: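 p53RE-bla reporter cells, compounds added in DMSO after 5 h plating, incubated 16 h at 37 C. Beta-lactamase read via 2 h room-temperature LiveBLAzer B/G FRET substrate, fluorescence intensity.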
# [11] = target: 5-hydroxytryptamine receptor 2A (Homo sapiens) (UniProt P28223); assay: 5-hydroxytryptamine receptor 2A (HTR2A) small molecule agonists, cell-based qHTS assay (AID 1963587); also: nearly all actives have a fitted effect of over 30% in size
# Procedure, shortened: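 CHO cells stably expressing human HTR2A, plated 18 h, loaded with calcium dye 1 h at 37 C. Agonist mode: compounds added and intracellular calcium fluorescence recorded kinetically for 2 min at 1 sec intervals.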
# [12] = target: Muscarinic acetylcholine receptor M1 (Homo sapiens) (UniProt P11229); assay: Cholinergic receptor muscarinic 1 (CHRM1) small molecule antagonists, cell-based qHTS assay (AID 1963588); also: nearly all actives have a fitted effect of over 40% in size
# Procedure, shortened: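 CHRM1-CHO calcium-flux assay, antagonist mode. Cells were seeded 18 h, dye-loaded 1 h at 37 C and given compound for 5 min at RT, then acetylcholine was added at 50nM. FDSS fluorescence was read 3 min; 15 concentrations, three runs.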
# [13] = target: Muscarinic acetylcholine receptor M1 (Homo sapiens) (UniProt P11229); assay: Cholinergic receptor muscarinic 1 (CHRM1) small molecule agonists, cell-based qHTS assay (AID 1963589); also: nearly all actives have a fitted effect of over 35% in size
# Procedure, shortened: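 CHO cells stably expressing human CHRM1 were loaded with calcium dye for 1 h at 37 C, then compound was added in agonist mode. Intracellular calcium fluorescence was followed kinetically at 1 s intervals. Fifteen concentrations were tested in three independent runs.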
# [14] = cAMP Responsive Elements (CRE) small molecule agonists, cell-based qHTS assay (AID 1963590)
# Procedure, shortened: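 CRE-bla HEK 293T cells, 2,000/well in DMEM with 10% dialyzed FBS and 25 mM HEPES, pre-incubated 18 h at 37 C, then exposed to compound 3 h at 37 C. Beta-lactamase reporter read with LiveBLAzer B/G FRET substrate after 2 h at room temperature.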
# [15] = cAMP Responsive Elements (CRE) small molecule antagonists, cell-based qHTS assay (AID 1963591; active = well fitted inhibition curve with a large enough effect in the signal ratio in the repeat runs, not every such curve was filed as active; the % refers to the signal ratio)
# Procedure, shortened: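 CRE-bla HEK293T cells plated 18 h, then given compound plus NKH477 at 0.25 uM final for 3 h at 37C. Beta-lactamase reporter read with LiveBLAzer B/G FRET substrate after 2 h at room temperature.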
# [16] = target: Beta-2 adrenergic receptor (Homo sapiens) (UniProt P07550); assay: Adrenergic beta2 receptor (ADRB2) small molecule antagonists, cell-based qHTS assay (AID 1963592); also: series mostly up to about 92 µM; nearly all actives have a fitted effect of over 50% in size
# Procedure, shortened: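 Cells (CHO, stable ADRB2 overexpression) incubated 18-20hr at 37C; compounds added from DMSO; agonist mix (1nM isoproterenol, 100uM IBMX, 25uM Ro-20-1724) added; 0.5hr RT; d2-cAMP and anti-cAMP-cryptate added; 1hr RT; 665/615 nm read.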
# [17] = target: D(2) dopamine receptor (Homo sapiens) (UniProt P14416); assay: Dopamine D2 receptor (DRD2) small molecule agonists, cell-based qHTS assay (AID 1963594); also: nearly all actives have a fitted effect of over 35% in size
# Procedure, shortened: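 HEK293 cells stably expressing human DRD2, pre-treated with PDE inhibitor Ro20-1724 (0.1 mM final) and compound 10 min at room temperature, then stimulated with NKH477 (200nM […]) for 30 min. cAMP read by HTRF (665/620 nm).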
# [18] = target: D(2) dopamine receptor (Homo sapiens) (UniProt P14416); assay: Dopamine D2 receptor (DRD2) small molecule antagonists, cell-based qHTS assay (AID 1963595; active = well fitted inhibition curve with a large enough effect in the signal ratio in the repeat runs, with a control signal flat; the % refers to the signal ratio)
# Procedure, shortened: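 Antagonism was scored as restored cAMP in HEK293-DRD2 cells. These cells were stimulated with 200 nM NKH477 and 12 nM quinpirole for 30 min at room temperature, in the presence of 0.1 mM Ro20-1724.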
# [19] = target: 5-hydroxytryptamine receptor 2A (Homo sapiens) (UniProt P28223); assay: 5-hydroxytryptamine receptor 2A (HTR2A) small molecule antagonists, cell-based qHTS assay (AID 1963586); also: nearly all actives have a fitted effect of over 45% in size; also: potency is read from the fitted curve at half-maximal effect
# Procedure, shortened: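 Antagonist-mode intracellular calcium assay: DOI (4 nM) added after 5 min compound pre-incubation at room temperature to dye-loaded HTR2A-CHO cells. Fluorescence followed for 3 min, sampled every second.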
# Chain of KiSS-1 receptor (Homo sapiens) (Q969F8 whole entry, looked up): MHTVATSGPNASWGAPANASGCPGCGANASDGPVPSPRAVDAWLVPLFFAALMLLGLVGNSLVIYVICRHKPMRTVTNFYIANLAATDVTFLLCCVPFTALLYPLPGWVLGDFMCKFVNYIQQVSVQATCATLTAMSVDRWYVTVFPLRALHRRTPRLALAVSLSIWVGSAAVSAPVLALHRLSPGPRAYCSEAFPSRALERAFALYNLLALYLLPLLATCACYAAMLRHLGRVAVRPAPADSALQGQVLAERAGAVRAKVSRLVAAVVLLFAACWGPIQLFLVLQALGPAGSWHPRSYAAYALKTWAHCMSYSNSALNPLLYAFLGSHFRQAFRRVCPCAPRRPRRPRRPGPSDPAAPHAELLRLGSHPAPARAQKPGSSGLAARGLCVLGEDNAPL
# Chain of Muscarinic acetylcholine receptor M1 (Homo sapiens) (P11229 whole entry, looked up): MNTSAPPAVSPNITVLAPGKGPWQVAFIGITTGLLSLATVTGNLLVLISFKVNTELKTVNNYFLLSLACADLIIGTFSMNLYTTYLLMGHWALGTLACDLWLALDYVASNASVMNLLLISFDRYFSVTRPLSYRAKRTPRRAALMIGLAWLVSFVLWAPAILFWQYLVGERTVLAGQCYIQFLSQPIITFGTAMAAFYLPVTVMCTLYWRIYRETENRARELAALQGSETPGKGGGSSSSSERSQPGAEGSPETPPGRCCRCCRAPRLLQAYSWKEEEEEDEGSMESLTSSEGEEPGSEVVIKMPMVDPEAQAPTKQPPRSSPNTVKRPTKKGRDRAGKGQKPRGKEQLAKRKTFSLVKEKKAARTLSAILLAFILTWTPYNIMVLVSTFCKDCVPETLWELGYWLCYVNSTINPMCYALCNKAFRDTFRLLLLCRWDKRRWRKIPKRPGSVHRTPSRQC
# Chain of Gonadotropin-releasing hormone receptor (Homo sapiens) (P30968 whole entry, looked up): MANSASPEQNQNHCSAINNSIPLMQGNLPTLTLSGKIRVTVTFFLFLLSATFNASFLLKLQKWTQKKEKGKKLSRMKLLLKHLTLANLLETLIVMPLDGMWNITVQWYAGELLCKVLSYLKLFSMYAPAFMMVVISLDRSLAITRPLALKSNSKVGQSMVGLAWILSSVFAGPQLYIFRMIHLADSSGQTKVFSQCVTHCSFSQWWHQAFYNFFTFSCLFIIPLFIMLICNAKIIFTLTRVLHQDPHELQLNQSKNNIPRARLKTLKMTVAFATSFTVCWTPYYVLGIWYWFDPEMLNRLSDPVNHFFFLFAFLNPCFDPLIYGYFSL
# Chain of 5-hydroxytryptamine receptor 2A (Homo sapiens) (P28223 whole entry, looked up): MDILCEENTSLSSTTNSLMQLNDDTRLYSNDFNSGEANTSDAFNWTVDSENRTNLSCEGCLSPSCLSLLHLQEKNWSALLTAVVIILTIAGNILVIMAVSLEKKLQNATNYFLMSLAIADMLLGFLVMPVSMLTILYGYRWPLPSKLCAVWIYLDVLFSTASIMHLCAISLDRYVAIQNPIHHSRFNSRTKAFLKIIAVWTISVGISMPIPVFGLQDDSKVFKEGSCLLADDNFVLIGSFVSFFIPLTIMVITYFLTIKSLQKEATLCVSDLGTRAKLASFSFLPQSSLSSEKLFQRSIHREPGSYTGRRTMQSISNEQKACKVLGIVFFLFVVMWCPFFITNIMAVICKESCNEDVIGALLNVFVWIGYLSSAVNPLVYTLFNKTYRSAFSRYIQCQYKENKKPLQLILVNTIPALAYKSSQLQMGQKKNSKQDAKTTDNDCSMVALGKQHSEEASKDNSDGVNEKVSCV
# Chain of Beta-2 adrenergic receptor (Homo sapiens) (P07550 whole entry, looked up): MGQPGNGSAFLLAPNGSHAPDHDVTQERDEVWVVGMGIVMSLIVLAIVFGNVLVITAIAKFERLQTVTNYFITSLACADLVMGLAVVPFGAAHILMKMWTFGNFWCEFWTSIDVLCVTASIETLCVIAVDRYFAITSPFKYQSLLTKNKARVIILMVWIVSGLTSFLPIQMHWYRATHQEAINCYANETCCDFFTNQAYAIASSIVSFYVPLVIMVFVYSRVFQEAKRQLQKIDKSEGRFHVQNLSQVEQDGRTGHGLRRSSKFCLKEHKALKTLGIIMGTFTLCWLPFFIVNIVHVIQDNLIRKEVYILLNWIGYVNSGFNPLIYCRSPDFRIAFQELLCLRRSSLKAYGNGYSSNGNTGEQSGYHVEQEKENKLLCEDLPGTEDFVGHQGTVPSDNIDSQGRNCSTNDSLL
# Chain of D(2) dopamine receptor (Homo sapiens) (P14416 whole entry, looked up): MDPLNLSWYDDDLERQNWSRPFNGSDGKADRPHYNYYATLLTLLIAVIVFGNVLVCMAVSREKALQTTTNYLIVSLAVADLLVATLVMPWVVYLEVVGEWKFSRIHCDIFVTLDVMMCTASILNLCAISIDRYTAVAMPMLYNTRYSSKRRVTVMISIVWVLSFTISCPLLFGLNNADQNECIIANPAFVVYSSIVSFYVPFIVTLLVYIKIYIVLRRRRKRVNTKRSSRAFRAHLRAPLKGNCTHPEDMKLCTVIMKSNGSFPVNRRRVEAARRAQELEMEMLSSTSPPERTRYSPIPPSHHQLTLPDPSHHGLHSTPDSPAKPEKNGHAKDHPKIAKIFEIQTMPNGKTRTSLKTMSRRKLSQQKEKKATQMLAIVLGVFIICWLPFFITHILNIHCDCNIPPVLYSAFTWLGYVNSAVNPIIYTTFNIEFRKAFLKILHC
SMILES,Potency [1],Potency [2],Potency [3],outcome [4],outcome [5],Potency [6],Potency [7],Potency [8],Potency [9],Potency [10],Potency [11],Potency [12],Potency [13],Potency [14],Potency [15],Potency [16],Potency [17],Potency [18],Potency [19]
NC(=O)c1cn(Cc2c(F)cccc2F)nn1,inactive,inactive,inactive,inactive,inactive,inactive,inactive,inactive,inactive,inactive,inactive,inactive,inactive,inactive,inactive,inactive,inactive,inactive,
CCCCNc1ccc(C(=O)OCCN(C)C)cc1,inactive,inactive,inactive,inactive,inactive,inactive,inactive,inactive,inactive,inactive,,,,inactive,,inactive,inactive,inactive,
O=C(COCCOCCOCC(=O)Nc1c(I)cc(I)c(C(=O)O)c1I)Nc1c(I)cc(I)c(C(=O)O)c1I,inactive,inactive,inactive,inactive,inactive,inactive,inactive,inactive,inactive,inactive,inactive,inactive,inactive,inactive,inactive,,,inactive,inactive
C=CS(=O)(=O)O,inactive,inactive,inactive,inactive,inactive,inactive,inactive,inactive,inactive,,inactive,inactive,inactive,,inactive,inactive,inactive,inactive,inactive
CCCCCCCC/C=C\CCCCCCCCOCCO,22.4 µM (active),inactive,inactive,inactive,inactive,inactive,53 µM (active),53 µM (active),21.1 µM (active),,inactive,inactive,,,,inactive,inactive,,24.4 µM (active)
OCCCCC(O)CO (configuration not stated),inactive,inactive,inactive,inactive,inactive,inactive,inactive,inactive,inactive,inactive,inactive,inactive,inactive,inactive,,inactive,inactive,inactive,
CCOC(=O)CCC(=O)OCC,inactive,inactive,inactive,inactive,inactive,inactive,inactive,inactive,inactive,inactive,inactive,inactive,inactive,inactive,,inactive,inactive,,inactive
CCOC(=O)COC(=O)c1ccccc1C(=O)OCC,inactive,inactive,inactive,inactive,inactive,inactive,inactive,inactive,inactive,inactive,,,,,,inactive,,inactive,inactive
